# Bioassay records (PubChem)
# A selection: hits, their analogues and other compounds. The true share with any hit is near 3.1%.
# HSF1 inhib: HSF1 inhibition | NIH3T3-HGL HSE-luciferase, MG132-induced, luminescence 8 h; active compounds read low | activity change, negative = inhibition, % at 7.5 µM (by protocol) | 0.77% of 300,000 active | AID 2098;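 active means more than half of replicate wells show activity change below -50%, luminescence cut by over half; inconclusive means some wells, but at most half, below -50%; inactive means no replicate well below -50%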;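 further: luciferase reports HSF-1 transcriptional activity via heat shock element; 0% = median of DMSO wells and -100% = zero luminescence signal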
# HSF1 activator: increases HSF-1 driven luciferase reporter signal. activation, % at 9 µM. NIH3T3-HGL HSF-1 luciferase reporter, MG132, 8 h; 100% = twice DMSO control signal. 1.7% of 300,000 active. AID 504408;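 active means mean replicate activation of at least 50% with a set share of replicates each reaching 50%; inconclusive means only one of those two conditions met; inactive means mean below 50% and too few replicates reaching it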;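 further: 0% = median of the neutral control wells and 100% = twice that signal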
# HSP90 refold inh: HSP90 refolding inhibition in rabbit reticulocyte lysate; inhibition, % at 5.6 µM; AID 1789; 0.91% of 290,000 active; luciferase refolding luminescence, 3 h;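 active means inhibition above the screen-wide mean plus 3 SD, computed separately per campaign, cut at about 16% in these data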;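 further: 0% = DMSO wells and 100% = 60 µM geldanamycin wells; inhibitors lower the luminescence because luciferase stays unfolded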
# HIF activator: HIF pathway transcriptional activation | U2OS HRE-luciferase reporter, luminescence; normalized: DMSO 0%, desferrioxamine 100% | activation, % at 7.5 µM (by protocol) | 0.32% of 300,000 active;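 active means mean activation of at least 10% of the iron chelator positive control signal, with at least half of replicates also reaching 10%; inconclusive means mean and replicate majority disagree about reaching 10%; inactive means mean and most replicates under 10%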
# ARNT-TACC3 inh: ARNT/TACC3 interaction disruption. Q9Y6A5. AID 623870. AlphaScreen His-ARNT PAS-B/GST-TACC3 binding, luminescence; TACC3 fragment carries E629A point mutation. inhibition, % at 9.99 µM. 0.66% of 390,000 active;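 active means mean inhibition of replicates at least 50% and at least half of replicates each reaching 50%; inconclusive means half or more replicates reach 50% but mean below 50%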;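 further: 0% = complete ARNT plus TACC3 wells and 100% = ARNT alone without TACC3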
# Starred values were filed as active, the others as inactive; ? = inconclusive; / = no result given.
SMILES,HSF1 inhib,HSF1 activator,HSP90 refold inh,HIF activator,ARNT-TACC3 inh
O=C(/C=C/c1ccc(-c2ccccc2)o1)c1ccccc1,42,72*,8,1,-8
CCN(Cc1ccccc1)C(=O)C1CCN(C/C(C)=C/c2ccccc2)CC1,38,88*,-3,0,0
O=C(N/N=C/c1ccccc1Cl)c1cccc(F)c1,42,73*,-2,2,15
O=C(Nc1ccc2c(c1)[C@@H]1C[C@@H](CC(=O)N3CCCCC3)O[C@H](CO)[C@@H]1O2)c1cccnc1,/,/,/,/,-6
O=c1oc2ccccc2cc1-c1cn2ccccc2n1,-9,-15,56*,-2,-8
Cc1cc(C)n(CC(=O)N/N=C/c2cc([N+](=O)[O-])ccc2O)n1,-5,-1,-2,-1,72*
CCOc1cc(/C=C2\C(=O)N(c3ccc(C(N)=O)cc3)N=C2C)ccc1OC(=O)c1cccs1,0,19,7,0,14*
CCCCc1ccc(/C=C2/C(=O)ON=C2c2ccccc2)s1,28,83*,-6,0,-6
CCCc1ccc2oc(C(=O)N(C)Cc3nccs3)c(C)c2c1,28,67*,-5,3,-7
COc1ccc(/C=N/N(C)C2=NCCN2)c(OC)c1OC,-86*,-90,-2,0,3
CNC[C@H]1Oc2cc(C#Cc3ccc(OC)cc3)ccc2S(=O)(=O)N([C@H](C)CO)C[C@@H]1C,/,/,/,/,6
O=C(CSC(=S)N1CCOCC1)Nc1nc(-c2ccccc2)c(-c2ccccc2)o1,-61*,-64,2,0,-1
COc1ccc2c(c1)CCc1c(C(=O)NCCN3CCOCC3)noc1-2,1,-6,4,0,6
C[C@@H]1CN([C@H](C)CO)C(=O)c2cc(C#Cc3cccnc3)cnc2O[C@H]1CN(C)C,/,/,/,/,1
Cc1ccccc1Oc1cc(NC(=O)Cn2cnc([N+](=O)[O-])c2)cc([N+](=O)[O-])c1,28,75*,4,2,0
O=C(NCCN1CCCC1)[C@H]1N[C@H]2c3ccc(C4=CCCCC4)c(=O)n3C[C@H]2[C@@H]1CO,/,/,/,/,-7
CCSc1nnc(NC(=O)c2cnccn2)s1,-1,-3,/,0,/
O=C(C[C@@H]1CC[C@@H]2[C@H](COC[C@H](O)CN2Cc2cccc(Cl)c2)O1)NCC1CCCCC1,/,/,/,/,-2
Cc1cc(Sc2nnc(N)s2)c2ccccc2n1,108,136*,5,8,1
O=C1CC(c2ccco2)CC2=C1C=Nc1ccccc1N2 (stereo not given),1,11,1,-1,16
COc1ccc(CC(=O)NNC(=O)c2cnccn2)cc1,3,-4,1,0,25
O=C(N/N=C/C=C/c1ccccc1[N+](=O)[O-])c1cccs1,-8,-33,-4,1,-4
CCC(C)(C)n1nnnc1C(c1cc2cc(C)cc(C)c2[nH]c1=O)N1CCN(Cc2ccc3c(c2)OCO3)CC1 (stereo not given),21,54*,1,0,-4
CC(C)C#Cc1ccc2c(c1)O[C@@H](CN(C)CC1CC1)[C@@H](C)CN([C@H](C)CO)S2(=O)=O,/,/,/,/,4
CCCC(=O)NC(c1cccs1)c1cc(Cl)c2cccnc2c1O (stereo not given),11,9,0,29*,-2
SMILES,HSF1 inhib,HSF1 activator,HSP90 refold inh,HIF activator,ARNT-TACC3 inh
NS(=O)(=O)c1ccc(NC(=O)COC(=O)/C=C/c2ccc([N+](=O)[O-])cc2)cc1,18,32,3,0,-6
COc1ccc(Cl)c(OC)c1C(=O)NC(=O)Nc1c(F)cc(F)cc1F,-6,0,0,19*,-13
O=C(COc1ccc(/C=C\[N+](=O)[O-])cc1)N1CCOCC1,155,181*,0,1,-1
CCN(C(=O)Nc1cccc(Cl)c1)c1ccccc1,7,0,2,-1,-5
CC(C)N(C(C)C)S(=O)(=O)c1ccc(Cl)nc1,-6,5,1,-1,-15
COc1cc2[nH]c(=S)nc(NCc3cccs3)c2cc1OC,61,123*,-2,0,15
C=CCc1cccc(/C=N/NC(=O)CNc2cccc3ccccc23)c1O,-1,0,5,0,0
COCC(=O)N(C)C[C@@H]1Oc2ncc(-c3cccc(OC)c3)cc2C(=O)N([C@H](C)CO)C[C@H]1C,/,/,/,/,1
COc1ccc(COC[C@@]23Oc4ccccc4[C@@H](NC(=S)N2C)[C@H]3CO[Si](C)(C)C(C)(C)C)cc1,/,/,/,/,-3
CCn1c(SCC(N)=O)nnc1C(C)C,-2,5,-4,0,-6
COc1ccc(OC)c2c1C(=O)c1ccccc1C2=O,5,-2,-1,-1,/
O=C(c1cc(-c2ccc(Cl)cc2)on1)N1CCOCC1,11,29,12,0,1
COCC(=O)N(C)C[C@H]1Oc2ncc(C3=CCCCC3)cc2C(=O)N([C@@H](C)CO)C[C@@H]1C,/,/,/,/,-6
CNC(=S)N(CCc1c(C)[nH]c2ccc(F)cc12)Cc1cccnc1,-86*,-89,0,0,4
CC1CN(C(=S)NC(=O)C2CCCCC2)CC(C)O1 (stereo not given),12,52*,2,0,-3
COc1ccc(-c2cc3cccc(OC)c3oc2=O)cc1,-6,26,14,-4,3
O=C(Nc1ccc(C(=O)N2CCCCC2)cc1)c1ccccc1,/,/,/,/,4
C[C@@H]1CN([C@@H](C)CO)C(=O)c2cc(NC(=O)CCCCCC(=O)Nc3ccccc3N)ccc2O[C@@H](C)CCCCO[C@@H]1CN(C)C(=O)Nc1ccc(C(F)(F)F)cc1,/,/,/,/,5
O=C(COC(=O)c1ccc(Cl)nc1)c1ccc2c(c1)OCCO2,41,65*,5,4,-13
O=C(N=Nc1c(O)n(Cc2ccccc2)c2ccccc12)c1cc2ccccc2cc1O,15,42,-7,3,-16
C[C@H]1CCCCO[C@@H](CN(C)C(=O)Nc2ccccc2)[C@@H](C)CN([C@@H](C)CO)C(=O)c2cc(NC(=O)Nc3cccc4ccccc34)ccc2O1,/,/,/,/,-1
CCOc1ccc2[nH]c(=O)c(CN(Cc3ccc(F)cc3)C(=O)c3ccco3)cc2c1,23,75*,-1,1,0
C[C@H]1CN([C@@H](C)CO)C(=O)c2cc(NC(=O)Nc3ccc4c(c3)OCO4)ccc2O[C@H]1CN(C)Cc1ccccc1,/,/,/,/,1
CCC(CC)c1nnc(NC(=O)c2cc(-c3ccccc3)nc3ccccc23)s1,1,-8,0,0,-12
NC(=S)NN=C1CCCCCCCCCC1,/,/,/,/,33*
CC(C)CN(C(=O)CSc1nn(-c2ccc(Cl)cc2)c(=S)s1)C1CCS(=O)(=O)C1 (stereo not given),-1,-10,-2,0,36*
O=[N+]([O-])c1c(NCCCO)cc(Sc2nc3ccccc3s2)c2nonc12,223,272*,-2,0,4
